These are literature values, as cited in PubChem BioAssay AID977611.

The structures appear in SMILES notation. About 3,900 (100%) of roughly 3,900 compounds were called active. Cut-off not given; nearly all actives show Kd up to about 4200 µM. The set was probably picked from earlier hits. Some of the results follow. Numbered stars: 1 amine (or outer) side, 2 acyl side, 3 side chain; on linkers, the order of the positions; unused ones are H or OH. Where a SMILES comes first, the peptide text is derived from it. Square brackets hold non-standard residues; d marks the D form. Peptide text beside a SMILES is read from it. [ ]: non-standard residue; d: D form. Lys(Me3) = C[N+](C)(C)CCCC[C@H](N)C(=O)O; Orn(CH(NH2)2) = NC(N)NCCC[C@H](N)C(=O)O; X2 = CNC(N)NCCC[C@H](N[*:1])C(=O)[*:2]

Usually Kd stands for the equilibrium constant for the complex coming apart.

The series in a line: PubChem AID 977611. The settings on record: PDB protein-ligand complexes, literature Kd.

Turning to `O=C(O)[C@H]1CCCN1C(=O)CCCCC(=O)N1CCC[C@@H]1C(=O)O`, the Kd (protein: Serum Amyloid P Component, PDB entry 4avt) is 8.8 nM (active).
With `CC(C)[C@@H]1NC(=O)[C@@H](NC(=O)[C@H](Cc2ccc(O)cc2)NC(=O)[C@@H]2CCCN2C(=O)[C@H](C)N)CSSC[C@@H](C(N)=O)NC(=O)[C@H](CO)NC(=O)[C@H](Cc2c[nH]c3ccccc23)NC(=O)[C@H](CO)NC(=O)CCNC(=O)[C@H](CCCN=C(N)N)NC(=O)[C@H](Cc2ccc(O)cc2)NC1=O`, the Kd (protein: Ephrin type-A receptor 4 EphA4 LBD, PDB entry 4w4z) is 30 nM (active).
As for `CC(C)[C@@H]1NC(=O)[C@@H](NC(=O)[C@H](Cc2ccc(O)cc2)NC(=O)[C@@H]2CCCN2C(=O)[C@H](C)N)CSSC[C@@H](C(=O)O)NC(=O)[C@H](CO)NC(=O)[C@H](Cc2c[nH]c3ccccc23)NC(=O)[C@H](CO)NC(=O)CNC(=O)[C@H](CCCN=C(N)N)NC(=O)[C@H](Cc2ccc(O)cc2)NC1=O`, under “protein: Ephrin type-A receptor 4 EphA4 LBD, PDB entry 4w50”, the Kd is 1400 nM (active).
Regarding `C[C@H](N)C(=O)N[C@@H](CCCNC(N)N)C(=O)N[C@H](C(=O)N[C@@H](CCCCN)C(=O)N[C@@H](CCC(N)=O)C(=O)N[C@H](C(=O)N[C@@H](C)C(=O)N[C@@H](CCCNC(N)N)C(=O)N[C@@H](CCCC[N+](C)(C)C)C(=O)N[C@@H](CO)C(=O)O)[C@@H](C)O)[C@@H](C)O`, for the setting “protein: Histone-lysine N-methyltransferase NSD3, PDB entry 4gng”, the Kd was 290000 nM (active).
Turning to `CNC(N)NCCC[C@H](NC(=O)[C@H](C)N)C(=O)N[C@H](C(=O)N[C@@H](CCCC[N+](C)(C)C)C(=O)N[C@@H](CCC(N)=O)C(=O)N[C@H](C(=O)N[C@@H](C)C(=O)N[C@@H](CCCNC(N)N)C(=O)N[C@@H](CCCCN)C(=O)N[C@@H](C)C(=O)N[C@@H](C)C(=O)NCC(=O)O)[C@@H](C)O)[C@@H](C)O` (some centres not stated) (H-A[X2]T[Lys(Me3)]QTA[Orn(CH(NH2)2)]KAAG-OH), the Kd (protein: RAG2-PHD, PDB entry 2v85) was 34600 nM (active).
For the compound `CC(C)C[C@H](N)C(=O)N[C@@H](C)C(=O)N[C@H](C(=O)N[C@@H](CCCCN)C(=O)N[C@@H](C)C(=O)N[C@@H](C)C(=O)N[C@@H](CCCNC(N)N)C(=O)N[C@@H](CCCC[N+](C)(C)C)C(=O)N[C@@H](CO)C(=O)O)[C@@H](C)O` (H-LATKAA[Orn(CH(NH2)2)][Lys(Me3)]S-OH), the Kd (protein: Polycomb protein, PDB entry 1pdq) is 5000 nM (active).
With `C[C@H](NC(=O)[C@@H](NC(=O)[C@H](CCC(N)=O)NC(=O)[C@H](CCCCN)NC(=O)[C@@H](N)[C@@H](C)O)[C@@H](C)O)C(=O)N[C@@H](CCCNC(N)N)C(=O)N[C@@H](CCCC[N+](C)(C)C)C(=O)N[C@@H](CO)C(=O)O` (H-TKQTA[Orn(CH(NH2)2)][Lys(Me3)]S-OH), the dissociation constant (Kd) (protein: SHH1 SAWADEE, PDB entry 4iur) was 2630 nM (active).
